Laboratory results published in ChEMBL document CHEMBL1961873, “Compounds: GSK PKIS; Assays: Nanosyn kinase panel” (2012).

Biological target: Leukocyte tyrosine kinase receptor (Homo sapiens) (UniProt P29376)
Details: at 1 µM
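Further: each value is the mean inhibition of LTK.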

Leukocyte tyrosine kinase receptor (Homo sapiens), sequence (P29376 whole entry): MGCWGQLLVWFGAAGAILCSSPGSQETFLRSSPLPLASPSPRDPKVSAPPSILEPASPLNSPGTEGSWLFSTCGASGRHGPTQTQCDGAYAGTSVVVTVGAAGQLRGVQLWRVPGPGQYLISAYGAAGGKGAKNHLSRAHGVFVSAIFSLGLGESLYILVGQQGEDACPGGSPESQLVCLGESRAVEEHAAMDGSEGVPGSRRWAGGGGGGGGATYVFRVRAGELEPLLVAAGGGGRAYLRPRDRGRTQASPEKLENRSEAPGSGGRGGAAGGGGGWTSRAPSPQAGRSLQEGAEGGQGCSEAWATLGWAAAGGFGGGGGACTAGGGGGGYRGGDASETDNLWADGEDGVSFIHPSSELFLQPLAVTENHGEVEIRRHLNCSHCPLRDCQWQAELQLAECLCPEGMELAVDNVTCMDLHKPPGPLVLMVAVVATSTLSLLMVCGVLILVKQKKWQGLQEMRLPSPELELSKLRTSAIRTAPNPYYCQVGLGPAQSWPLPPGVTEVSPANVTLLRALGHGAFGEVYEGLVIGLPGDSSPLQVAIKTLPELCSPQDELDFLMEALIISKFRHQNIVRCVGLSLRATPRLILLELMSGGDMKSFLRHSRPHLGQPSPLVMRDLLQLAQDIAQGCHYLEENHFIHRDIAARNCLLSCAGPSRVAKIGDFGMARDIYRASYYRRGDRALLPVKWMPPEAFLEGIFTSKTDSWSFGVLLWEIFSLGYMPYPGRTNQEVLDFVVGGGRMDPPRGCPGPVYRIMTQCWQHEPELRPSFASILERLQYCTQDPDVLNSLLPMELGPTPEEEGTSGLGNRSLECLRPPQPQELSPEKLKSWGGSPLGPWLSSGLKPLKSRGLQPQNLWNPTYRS

Row | SMILES | inhibition
1 | FC(F)(F)c1cccc(-c2nn3ncccc3c2-c2ccnc(Nc3ccc4c(c3)OCCO4)n2)c1 | 1.73%
2 | O=C(Nc1n[nH]c2cc(-c3ccc(F)cc3)ccc12)C1CC1 | 2.75%
3 | CN1CCC(n2cnc(-c3ccc(F)cc3)c2-c2ccnc(N)n2)CC1 | 4.69%
4 | COc1ccc(-c2cc(-c3c[nH]nc3-c3ccccn3)ccn2)cc1 | 5.89%
5 | COc1ccc(CNC(=O)c2ccc(-c3cc(-c4nnc(C)o4)ccc3C)cc2)cc1 | 4.21%
6 | CCN(CC)S(=O)(=O)c1ccc(OC)c(Nc2ncc(-c3ccccc3)o2)c1 | -0.4%
7 | CCOc1ccc2c(-c3ccnc(Nc4cccc(C(F)(F)F)c4)n3)cnn2n1 | 1.96%
8 | COc1cccc(-c2c[nH]c3c(N/N=C/c4ccncc4)ncnc23)c1 | 2.09%
9 | COc1cccc(-n2ncc3c(N/N=C/c4ccc(F)cc4)ncnc32)c1 | 3.69%
10 | NS(=O)(=O)c1ccc(N/N=C2\C(=O)Nc3ccc4ncccc4c32)cc1 | 10.1%
11 | Nc1nc(-c2ccc(F)cc2)c(-c2ccc3ncccc3n2)s1 | 7.86%
12 | CNC(=O)c1cncc(/C=C/c2ccccc2Cl)c1 | 1%
13 | COc1cc2c(cc1Nc1nc(Nc3ccsc3C(N)=O)c3cc[nH]c3n1)N(C(=O)CN(C)C)CCC2(C)C | 96.3%
14 | Fc1cccc(COc2ccc(Nc3ncnc4sc(-c5ccco5)cc34)cc2Cl)c1 | 4.08%
15 | COc1ccc2[nH]c3c4[nH]c5ccc(OC)cc5c4c4c(c3c2c1)C(=O)NC4=O | 78.3%
16 | CNC(=O)c1cc(-c2ccc(F)cc2)cc(-c2ccc(S(=O)(=O)N3CCCC3)cc2)c1N | 3.29%
17 | Nc1nc(-c2cccc(Cl)c2)c(-c2ccc3ncccc3n2)s1 | 6.22%

Row | SMILES | inhibition
18 | CCn1c(-c2nonc2N)nc2c(C#CC(C)(C)O)nc(OC[C@H](N)c3ccccc3)cc21 | 17.1%
19 | COc1cc(/C=N/Nc2ncnc3[nH]ncc23)ccc1O | 12.2%
20 | CC(=O)Nc1cccc(C#Cc2cncnc2Nc2ccc(OCc3cccc(F)c3)c(Cl)c2)c1 | 0.9%
21 | N#Cc1c(NC(=O)c2ccc(F)cc2)sc2c1CCCC2 | 0.33%
22 | Cc1cccc(Nc2ncc(-c3ccccc3)o2)c1 | 2.88%
23 | O=C(O[C@H]1CN[C@H](C#Cc2cc3ncnc(Nc4ccc(Cc5ccccc5)cc4)c3s2)C1)N1CCOCC1 | 0.57%
24 | COC(=O)c1sc(-n2cnc3cc(OC)c(OC)cc32)cc1OCc1ccccc1C(F)(F)F | 6.79%
25 | CN1CCC(n2cnc(-c3ccc(F)cc3)c2-c2ccnc(Nc3ccccc3)n2)CC1 | 1.97%
26 | CNC(=O)c1cccc(C#Cc2cncnc2Nc2ccc(OCc3cccc(F)c3)c(Cl)c2)c1 | 0.16%
27 | CS(=O)(=O)CCNCc1ccc(-c2ccc3ncnc(Nc4ccc(OCc5ccccc5)c(C(F)(F)F)c4)c3c2)o1 | 3.64%
28 | Nc1ncc(-c2cccc(S(N)(=O)=O)c2)c2scc(-c3ccc(F)c(Cl)c3)c12 | 54.6%
29 | CC(C)(CO)CNC(=O)c1ccc2c(c1)/C(=N/Nc1ccc(S(N)(=O)=O)cc1)C(=O)N2 | -1.87%
30 | CCCN1CCC(c2ccc(Nc3nc(Nc4cc(F)ccc4C(N)=O)c4cc[nH]c4n3)c(OC)c2)CC1 | 95%
31 | CCn1c(-c2nonc2N)nc2cnc(Oc3cccc(NC(=O)c4ccc(N(C)C)cc4)c3)cc21 | 0.1%
32 | Fc1ccc(-c2nn3ccccc3c2-c2ccncc2)cc1 | 0.03%
33 | COc1ccc(-c2oc3ncnc(N)c3c2-c2ccc(NC(=O)Nc3cc(C(F)(F)F)ccc3F)cc2)cc1 | 11.2%
